# The list is not random: actives were taken first. Their share in the collection is about 27%.
# Cav32 inh – Cav3.2 calcium influx blockers – cell-based, Fluo-4 calcium fluorescence, FDSS, MLSMR library, primary screen; Voltage-dependent T-type calcium channel subunit alpha-1H (Homo sapiens), O95180; Cav3.2-expressing cells; hits give low values; B-score at 10 µM; actives 4% (n = 100,000); AID 449739, 2010;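 active means single-dose well whose peak fluorescence ratio is a statistical outlier from its plate by either plate-standardised score or position-corrected B-score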
# CYP2C9 inhib – blockers of cytochrome P450 2C9 activity – biochemical, luminescence, ADME assay, primary screen. P11712. CYP2C9 Supersomes, luciferin-H conversion. inhibition, % at 5 µM. actives 20% (n = 96,000). AID 777, 2007;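 active means blocking of liver enzyme CYP2C9 beyond about 50% at 5 µM, limit read from the data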
# CYP2C19 activ – human CYP2C19 activators, primary screen, biochemical, luminescence | Cytochrome P450 2C19 (Homo sapiens), P33261 | recombinant CYP2C19, luciferin-H EGE luminescence; hits give high values; 0 = fully inhibited enzyme, 1 = untreated enzyme | activation factor at 5 µM | 96,000 tested, under 10 active | AID 1025, 2008;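 active means activation factor of at least 2 at 5 µM in the primary screen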
# CYP2C9 act – human CYP2C9 activators, primary screen, biochemical, luminescence | recombinant CYP2C9, luciferin-H conversion; hits give high values; factor 1 = untreated enzyme, 0 = blocked | activation factor at 5 µM | actives 1.4% (n = 96,000);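 active means activation factor of 2 or more for CYP2C9 at a 5 µM dose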
# CYP2C19 inh – blockers of cytochrome P450 2C19 activity – biochemical, luminescence, ADME assay, primary screen | actives 21% (n = 96,000) | AID 778, 2007 | inhibition, % at 5 µM | P33261 | CYP2C19 Supersomes, luciferin-H EGE luminescence, 30 min;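 active means CYP2C19 inhibition above a set limit at 5 µM in the primary screen, cut at about 50% in these data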
# A number is an active result; 0 = inactive; - = no result given.
SMILES,Cav32 inh,CYP2C9 inhib,CYP2C19 activ,CYP2C9 act,CYP2C19 inh
CCOc1ccc(NC(=O)CN2CCN(CC(=O)Nc3ccc(F)cc3)CC2)cc1,0,0,0,0,0
O=S(=O)(NCC1CCCO1)c1ccc(S(=O)(=O)N2CCc3ccccc3C2)cc1 (stereo not given),0,0,0,0,0
CCC(=O)N1CCCc2cc(S(=O)(=O)N3CCN(c4ccccc4F)CC3)ccc21,-,100,0,0,96
CCCS(=O)(=O)N1CCC(C(=O)NCCCOCC)CC1,0,0,0,0,0
CCCc1cc(-c2[nH]ncc2-c2ccc3c(c2)OCCCO3)c(O)cc1OC,0,100,0,0,86
CCOC(=O)C1CCCCN1C(=O)CCc1c(C)nc2cc(-c3ccccc3)nn2c1C (stereo not given),-,60.1,0,0,68.4
CC(=O)c1c(C)[nH]c(C(=O)Nc2ccc3c(c2)OCCO3)c1C,0,0,0,0,0
Cc1ccc(N=C2CCCN2Cc2ccccc2)c(C#N)c1,0,-,-,-,-
CCOC(=O)N1CCN(C(=O)C2CCN(S(=O)(=O)N3CCCC3)CC2)CC1,0,0,0,0,0
CCOc1cc(C(=O)N2CCN(c3ccc(C(C)=O)cc3)CC2)cc(OCC)c1OCC,0,0,0,0,0
COC(=O)c1c(NC(=O)CCc2ccc(C)o2)sc(C)c1C,0,0,0,0,0
CC1(C)NC(=O)N(CCCCOc2cccc(C(F)(F)F)c2)C1=O,0,60.7,0,0,84.9
O=C(c1ccccc1)c1nn(-c2ccc(Cl)cc2)c(=O)cc1C(F)(F)F,0,53,0,0,75
O=c1[nH]c(CN2CCC(c3nc4ccccc4s3)CC2)nc2sc3c(c12)CCC3,-,0,0,0,0
COc1ccccc1C1(O)CCN(C(=O)c2cccs2)CC1,-,54.1,0,0,0
Cc1cc(N/C=C/C(=O)c2cccc3ccccc23)no1,0,0,0,0,57
Cc1nc(NCCCn2ccnc2)c2oc3ccccc3c2n1,0,96,0,0,85
COc1cccc(-c2nc(CS(=O)(=O)CC(=O)N3CCc4ccccc43)c(C)o2)c1,0,0,0,0,0
COc1ccc(C2=CC(c3ccc(OC)c(OC)c3)n3nnnc3N2)c(OC)c1 (stereo not given),0,97.0,0,0,89.5
O=C(CSc1nc2ccccc2s1)Nn1cnnc1,0,96.4,0,0,75.5
Cc1c(C(=O)NCCC2=CCCCC2)oc2ccc(S(=O)(=O)N3CCOCC3)cc12,-4.1,0,0,0,0
CC(C)N(C(=O)N1CCC(c2nc(-c3ccncc3)no2)CC1)C(C)C,0,0,0,0,66.4
Cc1cnc(C(=O)N2CCN(S(=O)(=O)c3ccc4ccccc4c3)CC2)cn1,0,0,0,0,0
COc1ccc(CCN(C(=O)C(F)(F)F)C(C(=O)NC2CCCCC2)c2ccc(C)s2)cc1OC (stereo not given),0,0,0,0,0
COc1ccccc1N1CCN(C(=O)C2CCN(S(=O)(=O)c3ccc(F)cc3)CC2)CC1,0,0,0,0,0
SMILES,Cav32 inh,CYP2C9 inhib,CYP2C19 activ,CYP2C9 act,CYP2C19 inh
CCOC(=O)C1CCN(C(=O)/C=C/c2ccccc2OC)CC1,0,0,0,2.6,51.0
CC1(C)S/C(=N/N=C/c2cccs2)NC1=O,0,0,0,0,0
CN1CCN(C(=S)NC(=O)/C=C/c2cccc3ccccc23)CC1,0,0,0,3,0
Cc1noc(/C=C/c2ccco2)c1S(=O)(=O)N1CCC(C(=O)N(C)Cc2ccccc2)CC1,0,76,0,0,0
CC(=O)c1cc2c(cc1NC(=O)CN1CCC(Cc3ccccc3)CC1)OCO2,0,87,0,0,71
CCNS(=O)(=O)c1ccc2c3c(cccc13)C(=O)N2,0,0,0,0,70
O=S(Cc1cc(Sc2ccccc2)nc(-c2ccccc2)n1)c1ccccc1 (stereo not given),0,94.3,0,0,98.1
COc1ccc2c(c1)c1c(n2C(C)=O)C(OC(C)=O)=NCC1,0,0,0,0,0
CC(=O)Nc1ccc(S(=O)(=O)NCCC(=O)OCCN2C(=O)c3ccccc3C2=O)cc1,0,93.1,0,0,69.8
Cc1ccc(OCCn2c(C)c(/C=N/n3cnnc3)c3ccccc32)cc1,0,89,0,0,86
O=C(CCCSc1nnnn1-c1cccc2ccccc12)c1ccc(F)cc1,-4.6,0,0,2.4,0
CNC(=O)NC(=O)CSc1nc2ccccc2n1CCOC,0,0,0,0,0
Cc1cccc(N2CCN(C(=O)CCCn3c(=S)[nH]c4cc5c(cc4c3=O)OCO5)CC2)c1C,-,58.9,0,0,0
COc1cc(NS(=O)(=O)c2ccc(C)cc2)c2ncccc2c1,0,-,-,-,-
COCCn1c(=O)[nH]c2cc(C(=O)OC)ccc2c1=O,0,0,0,0,0
COc1cc(C(=O)OC2CC3CCC2(C)C3(C)C)ccc1OC(C)=O (stereo not given),0,-,-,-,-
O=C(C1CCCCC1)N1CCCc2ccccc21,0,0,0,0,67
C#Cc1ccc([C@H]2C=C(C(=O)N3CCN(Cc4ccc5c(c4)OCO5)CC3)O[C@@H](OCC)[C@@H]2CCCO)cc1,0,-,-,-,-
COc1ccccc1C1(CC(=O)Nc2nccs2)CCOC(C(C)C)C1 (stereo not given),0,67.3,0,0,91.8
O=C(O)c1ccc(-c2ccccc2)[nH]1,-,0,0,0,72.3
O=C(CN(Cc1ccccc1)S(=O)(=O)c1ccccc1)N/N=C/c1ccc2c(c1)OCO2,-4.24,74.2,0,0,53.1
CCOC(=O)c1c(C)[nH]c(C(=O)COC(=O)CCC2CCCC2)c1C,0,82.4,0,0,0
C#CC(C)OC(=O)C(C)NC(=O)c1ccccc1 (stereo not given),0,-,-,-,-
O=C(c1cccn2c(=O)c3cc4ccccc4cc3nc12)N1CCN(c2ccccc2)CC1,-,0,0,0,0
CCc1ccccc1NC1=NCC(=O)N1Cc1ccc(OC)cc1,0,0,0,0,0
SMILES,Cav32 inh,CYP2C9 inhib,CYP2C19 activ,CYP2C9 act,CYP2C19 inh
COc1ccc(N2C(=O)C(Cl)=C(N3CCCC3)C2=O)cc1,0,0,0,0,0
Brc1cccc(-c2nnc3n2CCCCC3)c1,0,0,0,0,53
COc1ccc2c(c1)Sc1ccccc1N2CCN(C)C,0,0,0,0,57.1
O=C(COc1ccccc1Cl)Nc1cc(Cl)ccc1Oc1ccccc1,0,0,0,0,0
CNC(=O)c1c(O)c2cccc3c2n(c1=O)CC3,0,-,-,-,-
C/C(=C\C(=O)O)CC(=O)O,0,0,0,0,0
CCOC(=O)C1CCCN(C(=S)Nc2cc(C)cc(C)c2)C1 (stereo not given),0,0,0,0,70.3
CCOC(=O)c1nn(-c2ccc(C)cc2)c(C)c1C(C)=O,0,0,0,0,87.6
COc1ccc(NC(=O)CN(C)S(=O)(=O)c2cccc3cccnc23)cc1,0,90,0,0,70
c1ccc2nc(N3CCOCC3)cnc2c1,-,0,0,0,0

# Screens deposited in PubChem by several laboratories.
